Hits are enriched below; roughly 3.3% of the tested compounds scored in any of these assays.
RE007 growth inh: less growth of the S. pombe RE007 Vpr strain; S. pombe RE007 Vpr strain, BacTiter-Glo ATP luminescence, 24 h; Potency, µM (top dose mostly 92.2 µM), inactives show top-dose activity change, negative = less growth, actives largely listed as inhibitors; hit rate 0.21% among 360,000; active = well fitted falling curve with a large enough effect; inconclusive = small, poorly fitted or top-dose-only effect; inactive = no such curve, though single readings can be large or run the other way; note: potency is the fitted concentration of half-maximal effect; % is set by controls: 0 for no effect and ±100 for the full control effect; nearly all actives have a fitted effect of over 50% in size
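Fission yeast RE007 carrying one integrated HIV-1 vpr copy, seeded at OD 0.01 in PMG+AL medium with 23 nL pinned compound. Grown 24 h at 30 degrees; viability read by BacTiter-Glo luminescence after 5 min.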
AmpC inh no detg: blocks E. coli AmpC beta-lactamase in detergent-free assay. hit rate 0.52% among 330,000. Potency, µM (highest dose often 57.1 µM), without a hit: at the highest dose activity change, negative = inhibition, hits mostly inhibitors. AmpC nitrocefin hydrolysis, absorbance 480 nm, 0.0001% Triton. P00811;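 note: potency is the fitted concentration of half-maximal effect; plate controls were no compound for no effect and no enzyme for full effect; nearly all actives have a fitted effect of over 20% in size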
Target sequence (P00811 whole entry, looked up): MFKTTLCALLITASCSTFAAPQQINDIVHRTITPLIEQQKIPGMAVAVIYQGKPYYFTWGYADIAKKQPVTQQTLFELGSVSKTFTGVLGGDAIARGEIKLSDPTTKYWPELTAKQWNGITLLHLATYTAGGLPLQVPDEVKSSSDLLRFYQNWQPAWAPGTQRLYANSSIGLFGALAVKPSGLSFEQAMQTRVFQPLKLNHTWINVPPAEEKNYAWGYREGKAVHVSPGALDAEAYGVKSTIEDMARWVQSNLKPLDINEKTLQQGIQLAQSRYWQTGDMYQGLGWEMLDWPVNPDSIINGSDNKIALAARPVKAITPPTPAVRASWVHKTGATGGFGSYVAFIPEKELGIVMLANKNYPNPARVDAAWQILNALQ
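AmpC (5.3 nM in the dispensed reagent) in 20 mM phosphate pH 7.0 with 0.01% (detergent screen) or 0.0001% Triton X-100 was preincubated with compounds for 15 min at room temperature. Nitrocefin was then added from an 800 uM solution, and hydrolysis was followed at 480 nm.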
AmpC detergent: inhibitors of E. coli AmpC beta-lactamase with detergent; Potency, µM (series often up to 114 µM), for inactives: at the top dose activity change, negative = inhibition, actives largely listed as inhibitors; AmpC hydrolysis of nitrocefin, absorbance 480 nm, 0.01% Triton; P00811; hit rate 0.041% among 370,000; AID 485294;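 note: potency is the fitted concentration of half-maximal effect; 0% = no-compound wells and -100% = no-enzyme wells; nearly all actives have a fitted effect of over 25% in size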
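AmpC (5.3 nM in the dispensed reagent) in 20 mM phosphate pH 7.0 with 0.01% (detergent screen) or 0.0001% Triton X-100 was preincubated with compounds for 15 min at room temperature. Nitrocefin was then added from an 800 uM solution, and hydrolysis was followed at 480 nm.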
Sm TGR inh: S. mansoni TGR enzyme inhibition. Potency, µM (doses to about 114 µM), without a hit: top-dose activity change, negative = inhibition, most hits filed as inhibitors. Q962Y6. hit rate 3% among 360,000. purified TGR, DTNB reduction, TNB absorbance 405 nm; note: potency is the fitted concentration of half-maximal effect; % is set by controls: 0 for no effect and ±100 for the full control effect; nearly all actives have a fitted effect of over 60% in size
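First, TGR (20 nM dispensed) and NADPH were mixed with compound. Second, a 15 min room-temperature incubation followed. Third, further NADPH and then DTNB were added to start the reaction. Finally, TNB absorbance was monitored kinetically.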
TbPYK inhibitor: blocks Trypanosoma brucei pyruvate kinase; Potency, µM (top dose mostly 76.8 µM), for the others: at the highest dose activity, negative = inhibition, hits mostly inhibitors; TbPYK enzyme, Kinase-Glo Plus ATP luminescence, 45 min; hit rate 0.12% among 410,000; AID 624173; Q57TT1; note: potency is the fitted concentration of half-maximal effect; % is set by controls: 0 for no effect and ±100 for the full control effect; nearly all actives have a fitted effect of over 50% in size
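ADP (130 uM final) triggers the TbPYK reaction after compound addition; incubation is 45 min at room temperature. Kinase-Glo Plus is then added and luminescence imaged. Normalized data are fitted to concentration-effect curves.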
SARS PLpro yeast-1: SARS-CoV PLP inhibition in yeast; Potency, µM (titrated, usually from 32.9 µM), without a hit: at the top dose activity, positive = growth rescue, usual class: activators; AID 485353; hit rate 0.19% among 330,000; S. cerevisiae expressing SARS-CoV PLpro, growth rescue; calls by dose curve; note: potency is the fitted concentration of half-maximal effect; 0% is about no effect; nearly all actives have a fitted effect of over 55% in size
SARS PLpro yeast-2: Rescues yeast growth by inhibiting SARS-CoV PLpro; shares compounds with SARS PLpro yeast-1; yeast expressing SARS-CoV PLpro, growth phenotype rescue; calls only; hit rate 19% among 1,000; AID 652038; call rule not given here
The depositor's hits bear a star; i = inactive; ? = inconclusive; / = no result shown; + = active, no number; [ ] = dose if it differs, or a comment. Unless noted, calls come from the whole dose curve; as a rule, active = well fitted curve in the direction sought with a large enough effect; inconclusive = small, poorly fitted or top-dose-only effect, or another doubt; inactive = no such curve, though single readings can be large; an effect the other way counts as inactive or inconclusive.

SMILES	RE007 growth inh	AmpC inh no detg	AmpC detergent	Sm TGR inh	TbPYK inhibitor	SARS PLpro yeast-1	SARS PLpro yeast-2
COc1ccc(Br)cc1CNC(=O)CCSCc1ccc(Cl)cc1	/	/	10%	8%	-9%	/	/
CCOCCCn1c(N)c(C(=O)Nc2sc3c(c2C(=O)OC)CCCC3)c2nc3ccccc3nc21	-6%	12%	5%	-1%	-4%	?	?
COc1ccc(N2CCN(C(=O)CCn3cnc4onc(-c5ccc(F)cc5)c4c3=O)CC2)cc1	/	/	-3%	-2%	0%	/	/
CCOC(=O)c1c(C)oc2nc(C)nc(NCC3CCN(Cc4ccccc4C)CC3)c12	/	/	23%	4%	4%	/	/
COc1cccc(/C=N/NC(=O)C(=O)Nc2ccccc2OC(F)(F)C(F)F)c1O	-5%	-27%	-12%	-22%	-9%	3.5µM*	i
COc1cc(/C=C/C(=O)O)ccc1O	10%	/	/	/	-5%	/	/
O=C1c2ccc(Oc3cccc([N+](=O)[O-])c3)cc2C(=O)N1c1ccccn1	-2%	-24%	8%	0%	-7%	0%	/
CC(C(=O)c1ccccc1)N1C(=O)c2ccccc2C1=O (stereo not drawn)	9%	-8%	-2%	-2%	-1%	?	i
COc1cc(NC(=O)Cn2c(C)cc3ccccc3c2=O)cc(OC)c1OC	-8%	-19%	9%	-16%	-10%	13µM*	i
NC(N)=NC1=NC(=O)/C(=C/c2ccccc2-n2cccn2)S1	20%	-33%	-2%	-1%	3%	/	i
Cc1ccccc1NC(=O)c1cnc2sc(N3CCCC3)nn2c1=O	/	/	-4%	7%	-6%	/	/
CCc1cccc(NC(=O)c2cc(S(=O)(=O)N3CCCCCC3)cn2C)c1	/	/	2%	6%	0%	/	/
O=C(NNC(=O)c1cc(Cl)ccc1O)c1ccc(NS(=O)(=O)c2cccs2)cc1	4%	-32%	?	2%	-1%	?	?
COc1ccc(S(=O)(=O)NCC(c2ccco2)N2CCOCC2)cc1C (stereo not drawn)	/	/	0%	-6%	2%	/	/
CCc1ccc(NC(=O)C(=O)NCCc2sc3nc(-c4ccc(OC)cc4)nn3c2C)cc1	/	/	0%	11%	1%	/	/
Cc1ccc(Cn2c(=N)n(CC(O)COc3ccccc3)c3ccccc32)cc1 (stereo not drawn)	-6%	30%	10%	4%	-2%	-1%	/
COc1ccccc1C(=O)O/N=C(\N)c1ccccn1	-24%	-4%	-1%	-4%	-14%	-3%	/
COc1cccc(NC(=S)NN2C(C)CCCC2C)c1 (stereo not drawn)	12%	-17%	-2%	3%	-5%	?	+
COc1ccc(-c2onc(C)c2C)cc1S(=O)(=O)NCc1ccc(Br)cc1	/	/	2%	4%	3%[15.4 µM]	/	/
COc1ccc(Cn2c(C(=O)O)c(CNCC(C)c3ccccc3)c3ccc(OC)cc32)cc1 (stereo not drawn)	/	/	0%	0%	-5%	/	/
Cc1cc(NC(=O)c2cc(-c3ccc(Cl)cc3)on2)nn1Cc1ccc(Cl)cc1	/	/	0%	-5%	2%	/	/
O=c1c2c3c(sc2nc2n1CCCCC2)CCCC3	?	-1%	-13%	-16%	-15%	4.5µM*	i
CCC(=O)NC(c1ccc(C)cc1)c1ccc2cccnc2c1O (stereo not drawn)	?	-20%	-1%	3%	-4%	?	i
Cc1ccc(NCC(=O)N/N=C\c2ccc([N+](=O)[O-])o2)cc1	-16%	-23%	-7%	?	-4%	29%	/
CCN1CCN(CCC(=O)Nc2ccc(Br)cc2)CC1	-1%	-17%	-8%	-10%	-3%	1%	/
CC1=C(C(=O)OC2CCCC2)C(c2ccccc2C(F)(F)F)CC(=O)N1 (stereo not drawn)	/	/	9%	10%	3%	/	/
